Bioassay records from PubChem.
Compounds with a hit are over-represented: about 1.1% of the library has one in this group of screens.
HTR5A inv ag = HTR5A inverse agonists in luminescence cell assay, primary screen, counter-screen for OPRM1-OPRD1 heterodimer inverse agonist project, full-deck HTS. 5-hydroxytryptamine receptor 5A (Homo sapiens), P47898. HTR5A cell line, inverse agonism. inhibition, % at 9.3 µM. 340,000 compounds, 0.083% hits. AID 504634, 2011; in the data active = inhibition mostly above about 23%, no sharp cut-off; inactive = mostly below about 18%;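 note: 0% = cells with DMSO and 100% = no-cell wells with DMSO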
Target sequence (P47898 whole entry, looked up): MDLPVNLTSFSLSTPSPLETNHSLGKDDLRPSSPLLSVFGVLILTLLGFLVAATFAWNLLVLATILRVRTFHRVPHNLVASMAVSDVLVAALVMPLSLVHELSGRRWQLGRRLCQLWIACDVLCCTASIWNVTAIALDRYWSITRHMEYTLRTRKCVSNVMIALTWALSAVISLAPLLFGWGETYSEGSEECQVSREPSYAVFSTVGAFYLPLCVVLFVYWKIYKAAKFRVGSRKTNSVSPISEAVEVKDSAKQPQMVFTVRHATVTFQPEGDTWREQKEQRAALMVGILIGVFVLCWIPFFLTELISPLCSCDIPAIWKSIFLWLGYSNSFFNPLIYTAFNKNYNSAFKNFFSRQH
HTR5A ag = HTR5A agonists in luminescence cell assay, primary screen, counter-screen for OPRM1-OPRD1 heterodimer agonist project, full-deck HTS | cell-based | 340,000 compounds, 0.61% hits | activation, % at 9.3 µM | 5-hydroxytryptamine receptor 5A (Homo sapiens), P47898; in the data active = activation mostly above about 9.5%, no sharp cut-off; inactive = mostly below about 7.6%;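 note: 0% = cells with vehicle only and 100% = reference agonist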
OPRM1-OPRD1 inv = inverse agonists of MOR-DOR heterodimerization, primary screen, cell-based, luminescence | Mu-type opioid receptor (Homo sapiens) + Delta-type opioid receptor (Homo sapiens), … | inhibition, % at 9.3 µM | 340,000 compounds, 0.21% hits | cell-based MOR-DOR heterodimer luminescence, inverse agonism | AID 504357, 2011; in the data active = inhibition above about 22%, passing the limit was not always enough;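 note: 0% = cells with DMSO and 100% = wells without cells with DMSO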
OPRM1-OPRD1 ag = agonists of OPRM1-OPRD1 heterodimerization, primary screen, cell-based, luminescence; activation, % at 9.3 µM; 340,000 compounds, 0.3% hits; Mu-type opioid receptor (Homo sapiens) + Delta-type opioid receptor (Homo sapiens), …; cells;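 note: 0% = vehicle-treated cells and 100% = reference agonist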
MOR-DOR ag conf = agonists of MOR-DOR heterodimerization, confirmation, cell-based, luminescence. cells, luminescence complementation. shares compounds with OPRM1-OPRD1 ag. activation, % at 9.3 µM. 830 compounds, 45% hits;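 note: 0% = vehicle-treated cells and 100% = reference agonist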
HTR5A ag counter = HTR5A agonists in cells, counter-screen for OPRM1-OPRD1 heterodimer agonist project, cell-based, luminescence; activation, % at 9.3 µM; shares compounds with OPRM1-OPRD1 ag; AID 504905, 2011; 830 compounds, 8% hits; HTR5A agonist counterscreen; in the data active = activation above about 17%;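 note: 0% = vehicle-treated cells and 100% = reference agonist response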
* hit, by the source's call; i = inactive; . = no result given. Cut-off read from the data, not from the text of the source, unless noted: active = activation above about 18%; inactive = the rest.

SMILES	HTR5A inv ag	HTR5A ag	OPRM1-OPRD1 inv	OPRM1-OPRD1 ag	MOR-DOR ag conf	HTR5A ag counter
CCn1c(C)nc2cc(C(=O)N/N=C/c3cccc(OC)c3O)ccc21	-20.4	7.2	11.7	-2.0	.	.
CN(C)S(=O)(=O)N1CCN(C(=O)c2ccccc2Cl)CC1	-1.4	0.7	5.2	-1.1	.	.
CCCn1c(SCC(=O)NC2CCCC(C)C2C)n[nH]c1=O (configuration not stated)	-12.7	-9.2	8.4	-1.4	.	.
COc1ccc(C(CNC(=O)c2cccc(NS(=O)(=O)c3ccc(C)c(F)c3)c2)N(C)C)cc1 (configuration not stated)	7.2	-3.0	-362.8	69.8*	1.3	-1.6
COc1ccc(S(=O)(=O)N2CCCCC2)cc1NC(=O)CSc1ncccn1	-28.6	5.1	18.3	-4.9	.	.
CCOC(=O)C1=C(COC(=O)/C=C/c2ccc(OC)cc2)NC(=O)NC1C (configuration not stated)	-5.8	2.4	18.2	-3.5	.	.
CC(=O)C1=C(c2ccc(Br)cc2)C(=O)c2ccccc2C1=O	-28.1	11.1	-177.5	33.5*	25.9*	11.3
CCN(C(=O)Cn1c(=O)oc2cc(S(=O)(=O)N3CCOCC3)ccc21)c1ccccc1	11.5	-3.6	2.5	-0.5	.	.
Cc1ccccc1-c1cc2c(nn1)-c1ccccc1C2=O	-9.7	1.0	14.3	-2.4	.	.
COC(=O)c1ccc(NC(=S)N2CCN(C)CC2)cc1	-35.8	13.0*	7.4	-1.6	.	.
Cc1cc2[nH]c3c4ccccc4nc(C)c3c2cc1C	-22.5	6.0	-171.6	34.7*	68.0*	13.6
Cc1cc(C2(c3ccc(O)c(C)c3)C(=O)Nc3ccccc32)ccc1O	-16.4	10.1	-91.9	19.9*	-2.6	1.1
CC(=O)N/C(=C\c1ccccc1)C(=O)NC(C)C(=O)O (configuration not stated)	-9.2	-2.4	4.4	-0.9	.	.
CCc1cc2ccc(OC)cc2nc1SCC(=O)Nc1cc(C)on1	-22.5	1.1	-99.0	21.7*	12.0	19.8*
Cc1cc(-n2c(SCC(=O)NCc3cccs3)nc3n[nH]c(C)c3c2=N)ccc1Cl	-23.2	11.8*	-11.8	2.2	.	.
CN(C)S(=O)(=O)c1ccc(-c2csc(N/N=C/c3ccc(O)cc3)n2)cc1	-30.0	11.0	-201.2	37.8*	157.2*	3.5
COc1ccc(S(=O)(=O)N(CC(=O)Nc2cccnc2)c2ccccc2OC)cc1	10.9	6.0	-328.2	64.5*	6.2	9.7
COc1ccc(/C=N/Nc2cc(C)nc3ccc(Br)cc23)cc1	-17.2	4.7	-108.0	21.1*	1.6	-4.2
CN(C)C(CNC(C(=O)Nc1ccc(F)cc1)c1ccccc1)c1ccccc1 (configuration not stated)	-7.7	2.6	i	230.0*	-0.2	2.7
O=C1C2=C(NC(=S)NC2c2ccc(Cl)cc2)NC(c2ccc(Cl)cc2)N1c1ccc(Cl)cc1 (configuration not stated)	-31.4	11.7	-21.1	3.5	.	.
O=C(c1ccccc1)c1c(O)cc(-c2ccccc2)oc1=O	20.9	-6.0	3.4	-0.7	.	.
Cc1cc(S(=O)(=O)N2CCOCC2)ccc1OCC(=O)Nc1ccc(F)c(Cl)c1	0.3	2.0	-15.0	2.4	.	.
COc1cccc(CNC(=O)CCC2CCCN(c3cc(C)nc(N(C)C)n3)C2)c1 (configuration not stated)	-17.4	1.0	13.8	-2.8	.	.
C/C(=N/NS(=O)(=O)c1ccc(C)cc1)c1ccc2c(c1)OCO2	8.5	4.3	-4.5	0.9	.	.
C/C(O)=C(/C#N)c1nc2ccccc2[nH]1	-12.8	-6.7	0.6	-0.1	.	.
Cc1ccc2nc(N(CCCN(C)C)C(=O)c3ccc(S(=O)(=O)N4CCc5ccccc5C4)cc3)sc2c1	-18.7	5.1	i	129.7*	43.7*	3.6
